According to the supplement of paper PMC8728848:
This excerpt belongs to a sample that is enriched for the strongest signals.

Assays:
Experiment in all cases: glycan array binding signal (z-score within array); higher = stronger binding
Settings in all cases: glycan notation: IUPAC condensed, linker removed
Fuc(a1-2)Gal = target: Fuc(a1-2)Gal
Method in brief: (§1)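 Glycan array data came from 3228 arrays in the Consortium for Functional Glycomics database, and only arrays with an available protein sequence were kept. Glycan names were put into IUPAC-condensed notation, and columns mapping to the same glycan were averaged. The binding signal is a within-array Z-score, averaged across arrays of one protein sequence run at different concentrations or buffers and across linkers. A negative Z-score can be read as non-binding.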

[1] = target: Fuc(a1-2)Gal(b1-3)GalNAc(a1-3)[Fuc(a1-2)]Gal(b1-4)GlcNAc
Method in brief: as §1

[2] = target: Fuc(a1-2)Gal(b1-4)GlcNAc6S
Method in brief: as §1

[3] = target: Fuc(a1-2)Gal3S(b1-4)GlcNAc
Method in brief: as §1

Fuc(a1-2)Gal6S(b1-4)Glc = target: Fuc(a1-2)Gal6S(b1-4)Glc
Method in brief: as §1

[4] = target: Fuc(a1-2)[Gal(a1-3)]Gal(b1-3)GlcNAc(b1-2)Man(a1-3)[Fuc(a1-2)[Gal(a1-3)]Gal(b1-3)GlcNAc(b1-2)Man(a1-6)]Man(b1-4)GlcNAc(b1-4)[Fuc(a1-6)]GlcNAc
Method in brief: as §1

[5] = target: Fuc(a1-2)[GalNAc(a1-3)]Gal
Method in brief: as §1

[6] = target: Fuc(a1-2)[GalNAc(a1-3)]Gal(b1-3)GlcNAc
Method in brief: as §1

[7] = target: Fuc(a1-2)[GalNAc(b1-3)]Gal
Method in brief: as §1

Gal(a1-3)Gal(b1-3)GlcNAc = target: Gal(a1-3)Gal(b1-3)GlcNAc
Method in brief: as §1

[8] = target: Gal(a1-3)Gal(b1-3)GlcNAc(b1-3)GalNAc
Method in brief: as §1

[9] = target: Gal(a1-3)Gal(b1-4)GlcNAc(b1-3)GalNAc
Method in brief: as §1

[10] = target: Gal(a1-4)Gal(b1-4)GlcNAc(b1-3)Gal(b1-4)Glc
Method in brief: as §1

[11] = target: Gal(b1-3)GlcNAc(a1-3)Gal(b1-4)GlcNAc
Method in brief: as §1

[12] = target: Gal(b1-3)GlcNAc(b1-2)Man(a1-3)[Gal(b1-3)GlcNAc(b1-2)Man(a1-6)]Man(b1-4)GlcNAc(b1-4)GlcNAc
Method in brief: as §1

[13] = target: Gal(b1-3)GlcNAc(b1-2)Man(a1-3)[Gal(b1-3)GlcNAc(b1-2)Man(a1-6)]Man(b1-4)GlcNAc(b1-4)[Fuc(a1-6)]GlcNAc
Method in brief: as §1

[14] = target: Gal(b1-3)GlcNAc(b1-2)Man(a1-3)[GlcNAc(b1-4)][Gal(b1-3)GlcNAc(b1-2)Man(a1-6)]Man(b1-4)GlcNAc(b1-4)GlcNAc
Method in brief: as §1

[15] = target: Gal(b1-3)GlcNAc(b1-2)[Gal(b1-3)GlcNAc(b1-6)]Man(a1-6)[Gal(b1-3)GlcNAc(b1-2)Man(a1-3)]Man(b1-4)GlcNAc(b1-4)GlcNAc
Method in brief: as §1

[16] = target: Gal(b1-3)GlcNAc(b1-6)[Gal(b1-3)]GalNAc
Method in brief: as §1

[17] = target: Gal(b1-4)GlcNAc(b1-2)[Gal(b1-4)GlcNAc(b1-4)]Man(a1-3)[Gal(b1-4)GlcNAc(b1-2)Man(a1-6)]Man(b1-4)GlcNAc(b1-4)GlcNAc
Method in brief: as §1

[18] = target: Gal(b1-4)GlcNAc(b1-2)[Gal(b1-4)GlcNAc(b1-6)]Man(a1-6)[GlcNAc(b1-4)][Gal(b1-4)GlcNAc(b1-2)Man(a1-3)]Man(b1-4)GlcNAc(b1-4)GlcNAc
Method in brief: as §1

[19] = target: Gal(b1-4)GlcNAc(b1-3)Gal(b1-4)GlcNAc
Method in brief: as §1

[20] = target: Gal(b1-4)GlcNAc(b1-3)Gal(b1-4)GlcNAc(b1-2)Man(a1-3)[Gal(b1-4)GlcNAc(b1-3)Gal(b1-4)GlcNAc(b1-2)Man(a1-6)]Man(b1-4)GlcNAc(b1-4)GlcNAc
Method in brief: as §1

[21] = target: Gal(b1-4)GlcNAc(b1-3)Gal(b1-4)GlcNAc(b1-2)[Gal(b1-4)GlcNAc(b1-3)Gal(b1-4)GlcNAc(b1-6)]Man(a1-6)[Gal(b1-4)GlcNAc(b1-3)Gal(b1-4)GlcNAc(b1-2)Man(a1-3)]Man(b1-4)GlcNAc(b1-4)GlcNAc
Method in brief: as §1

[22] = target: Gal(b1-4)GlcNAc(b1-3)Gal(b1-4)GlcNAc(b1-3)Gal(b1-4)GlcNAc(b1-2)Man(a1-3)[Gal(b1-4)GlcNAc(b1-3)Gal(b1-4)GlcNAc(b1-3)Gal(b1-4)GlcNAc(b1-2)Man(a1-6)]Man(b1-4)GlcNAc(b1-4)[Fuc(a1-6)]GlcNAc
Method in brief: as §1

[23] = target: Gal3S(b1-3)[Fuc(a1-4)]GlcNAc
Method in brief: as §1

Gal3S(b1-4)Glc = target: Gal3S(b1-4)Glc
Method in brief: as §1

GalNAc(b1-4)GlcNAc6S = target: GalNAc(b1-4)GlcNAc6S
Method in brief: as §1

[24] = target: GlcA3S(b1-3)Gal(b1-4)GlcNAc(b1-3)Gal(b1-4)Glc
Method in brief: as §1

[25] = target: GlcNAc(a1-4)Gal(b1-4)GlcNAc(b1-3)Gal(b1-4)GlcNAc(b1-3)Gal(b1-4)GlcNAc
Method in brief: as §1

[26] = target: GlcNAc(b1-3)Gal(b1-3)GalNAc
Method in brief: as §1

[27] = target: GlcNAc(b1-3)Gal(b1-4)GlcNAc(b1-3)Gal(b1-4)GlcNAc(b1-2)Man(a1-3)[GlcNAc(b1-3)Gal(b1-4)GlcNAc(b1-3)Gal(b1-4)GlcNAc(b1-2)Man(a1-6)]Man(b1-4)GlcNAc(b1-4)GlcNAc
Method in brief: as §1

[28] = target: GlcNAc(b1-3)Gal(b1-4)GlcNAc(b1-3)Gal(b1-4)GlcNAc(b1-3)Gal(b1-4)GlcNAc(b1-2)Man(a1-3)[GlcNAc(b1-3)Gal(b1-4)GlcNAc(b1-3)Gal(b1-4)GlcNAc(b1-3)Gal(b1-4)GlcNAc(b1-2)Man(a1-6)]Man(b1-4)GlcNAc(b1-4)[Fuc(a1-6)]GlcNAc
Method in brief: as §1

[29] = target: GlcNAc(b1-6)Gal(b1-4)GlcNAc
Method in brief: as §1

Kdn(a2-3)Gal(b1-4)Glc = target: Kdn(a2-3)Gal(b1-4)Glc
Method in brief: as §1

[30] = target: Man(a1-2)Man(a1-3)[Man(a1-2)Man(a1-6)]Man
Method in brief: as §1

[31] = target: Man(a1-2)Man(a1-3)[Man(a1-2)Man(a1-6)]Man(a1-6)[Man(a1-2)Man(a1-2)Man(a1-3)]Man
Method in brief: as §1

[32] = target: Man(a1-2)Man(a1-6)[Man(a1-3)]Man(a1-6)[Man(a1-2)Man(a1-2)Man(a1-3)]Man(b1-4)GlcNAc(b1-4)GlcNAc
Method in brief: as §1

Man(a1-6)Man = target: Man(a1-6)Man
Method in brief: as §1

Neu5Ac(a2-3)Gal(b1-4)Glc = target: Neu5Ac(a2-3)Gal(b1-4)Glc
Method in brief: as §1

[33] = target: Neu5Ac(a2-3)Gal(b1-4)[Fuc(a1-3)]GlcNAc6S
Method in brief: as §1

[34] = target: Neu5Ac(a2-6)Gal(b1-3)GlcNAc(b1-3)[Gal(b1-4)GlcNAc(b1-6)]Gal(b1-4)Glc
Method in brief: as §1

[35] = target: Neu5Ac(a2-6)Gal(b1-4)GlcNAc(b1-3)Gal(b1-4)GlcNAc(b1-3)Gal(b1-4)GlcNAc(b1-2)Man(a1-3)[Neu5Ac(a2-6)Gal(b1-4)GlcNAc(b1-3)Gal(b1-4)GlcNAc(b1-3)Gal(b1-4)GlcNAc(b1-2)Man(a1-6)]GalNAc
Method in brief: as §1

[36] = target: Neu5Ac(a2-8)Neu5Ac(a2-3)Gal(b1-4)Glc
Method in brief: as §1

[37] = target: Neu5Ac(a2-8)Neu5Gc(a2-3)Gal(b1-4)GlcNAc
Method in brief: as §1

[38] = target: Neu5Ac9Ac(a2-3)Gal(b1-4)GlcNAc
Method in brief: as §1

[39] = target: Neu5Gc(a2-3)Gal(b1-4)GlcNAc
Method in brief: as §1

B1: Si Bti9 1b-HA (Solanum lycopersicum) (protein)
chain: MFESRPRSVLSLGVFVILVYLSSVPLPVNSQCNRGCDLALASFYVWRGSNLTLISEMFSTSIADIVSYNNRDNIPNQDSVIAGTRINIPFRCDCLNDGEVLGHAFPYRVKSGDTYDLVARNYSDLTTAQWMMKFNSYPENNIPNTVNLSVVVNCSCGNSDVSKDFGLFVTYPVRAEDNLTSVASAANVSEDIIRRYNPAAVSILDIGQGIIYIPGRDRNGNFPPLPTSTDGLSGGAKAPLFFNPAFLYKVVELKLAGRSRTSGYPYDVPDYAGYPYDVPDYALEVLFQ
glycan array binding signal (z-score) (Fuc(a1-2)Gal): -0.051 | glycan array binding signal (z-score) [1]: 0.182 | glycan array binding signal (z-score) [2]: -0.271 | glycan array binding signal (z-score) [3]: -0.035 | glycan array binding signal (z-score) (Fuc(a1-2)Gal6S(b1-4)Glc): -0.028 | glycan array binding signal (z-score) [4]: 2.04 | glycan array binding signal (z-score) [5]: -0.349 | glycan array binding signal (z-score) [6]: -0.146 | glycan array binding signal (z-score) [7]: -0.405 | glycan array binding signal (z-score) (Gal(a1-3)Gal(b1-3)GlcNAc): 9.57 | glycan array binding signal (z-score) [8]: 0.207 | glycan array binding signal (z-score) [9]: -0.182 | glycan array binding signal (z-score) [10]: -0.274 | glycan array binding signal (z-score) [11]: -0.16 | glycan array binding signal (z-score) [12]: 3.24 | glycan array binding signal (z-score) [13]: 1.03 | glycan array binding signal (z-score) [14]: 3.72 | glycan array binding signal (z-score) [15]: 2.51 | glycan array binding signal (z-score) [16]: -0.205 | glycan array binding signal (z-score) [17]: -0.324 | glycan array binding signal (z-score) [18]: -0.363 | glycan array binding signal (z-score) [19]: -0.346 | glycan array binding signal (z-score) [20]: 3.44 | glycan array binding signal (z-score) [21]: 2.69 | glycan array binding signal (z-score) [22]: 0.042 | glycan array binding signal (z-score) [23]: -0.237 | glycan array binding signal (z-score) (Gal3S(b1-4)Glc): 2.57 | glycan array binding signal (z-score) (GalNAc(b1-4)GlcNAc6S): -0.204 | glycan array binding signal (z-score) [24]: -0.157 | glycan array binding signal (z-score) [25]: -0.231 | glycan array binding signal (z-score) [26]: -0.271 | glycan array binding signal (z-score) [27]: 2.7 | glycan array binding signal (z-score) [28]: 0.086 | glycan array binding signal (z-score) [29]: -0.32 | glycan array binding signal (z-score) (Kdn(a2-3)Gal(b1-4)Glc): -0.287 | glycan array binding signal (z-score) [30]: -0.589 | glycan array binding signal (z-score) [31]: -0.638 | glycan array binding signal (z-score) [32]: -0.201 | glycan array binding signal (z-score) (Man(a1-6)Man): 7.42 | glycan array binding signal (z-score) (Neu5Ac(a2-3)Gal(b1-4)Glc): 0.009 | glycan array binding signal (z-score) [33]: -0.438 | glycan array binding signal (z-score) [34]: -0.236 | glycan array binding signal (z-score) [35]: 2.19 | glycan array binding signal (z-score) [36]: 0.02 | glycan array binding signal (z-score) [37]: -0.539 | glycan array binding signal (z-score) [38]: -0.425 | glycan array binding signal (z-score) [39]: -0.219
